22 compounds from PubChem BioAssay AID651949 (Broad Institute, 2012) can be followed below.

SMILES strings stand for the structures. Potency and affinity values are given separately. Active and inactive are the calls of the source.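 Rule for the calls: active = compounds lowering cell ATP signal whose fitted half-maximal concentration is at most twice the top tested dose; inconclusive = flat curve with 30 to 70% signal loss, or poor fit; inactive = the rest.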

This experiment in a line: HEK293T cell cytotoxicity, dose response, cytotoxicity control, CellTiter-Glo luminescence, dry powder, set 6 (AID 651949). The following applies: HEK293T viability, CellTiter-Glo ATP luminescence, 48 h; series mostly up to 26 µM.
Consider `Cc1ccc(-c2nnc(SCc3ccccn3)o2)cc1`, for which the result was inactive.
With `CS(=O)(=O)c1ccccc1CSc1nnc(-c2ccccc2)o1`, the compound was classed as inactive.
As for `Fc1ccc(-c2nnc(SCc3ccccc3)o2)cc1`, the outcome was inactive.
Regarding `c1ccc(Cn2cc(CSc3nnc(C4CCC4)o3)nn2)cc1`, the call was inactive.
As to `FC(F)(F)Oc1cccc(-c2nnc(SCc3ccccc3)o2)c1`, the result was inactive.
The value for `c1ccc(CSc2nnc(Cc3ccccc3)o2)cc1` was “inactive”; that for `c1ccc(-c2nnc(SCc3ccccn3)o2)cc1` was “inactive”; that for `c1ccc(-c2ccc(CSc3nnc(-c4ccccc4)o3)cc2)cc1` was “inactive”.
On to `Fc1ccc(CSc2nnc(-c3ccncc3)o2)cc1`, for which the outcome was inactive.
Then `c1ccc(Cn2cc(CSc3nnc(C4CCCC4)o3)nn2)cc1`, with “inactive”; and `FC(F)(F)Oc1ccc(-c2nnc(SCc3ccccc3)o2)cc1`, with “inactive”; and `O=C(Cc1ccccc1)c1nnc(-c2ccccc2)o1`, with “inactive”.
Then `c1ccc(-c2nnc(SCCN3CCCC3)o2)cc1`, with “inactive”; and `c1ccc(CSc2nnc(-c3cc4ccccc4o3)o2)cc1`, with “inactive”; and `c1ccc(CSc2nnc(-c3ccccn3)o2)cc1`, with “inactive”.
The value for `CC(C)c1nnc(SCc2ccccc2)o1` was “inactive”.
Regarding `O=S(Cc1cn(Cc2ccccc2)nn1)c1nnc(-c2ccc(Cl)cc2)o1` (configuration not stated), the compound was classed as inactive.
Then `c1ccc(CSc2nnc(-c3ccco3)o2)cc1`, with “inactive”; and `c1ccc(CSc2nnc(-c3ccncc3)o2)cc1`, with “inactive”.
Turning to `CC1(O)CN(CCSc2nnc(-c3ccccc3)o2)C1`, the call was inactive.
On to `c1ccc(-c2nnc(SCc3cccnc3)o2)cc1`, for which the call was inactive.
Then `COc1ccccc1-c1nnc(SCc2ccccn2)o1`, with “inactive”.
